From PubChem BioAssay AID588458 (Sanford-Burnham Center for Chemical Genomics, 2011)
Several values for one entry are separate records, joined by “and”; a condition that tells them apart may be missing. Equal values may be shown once. The whole screen tested about 360,000 compounds, of which about 3,000 (0.83%) were called active. Rule as the data show it: active = inhibition above about 50%; inactive = the rest. This excerpt belongs to a sample that is enriched for actives. Where a structure was tested more than once in an assay, its records may differ in their call.

Biological target: DNA (cytosine-5)-methyltransferase 1 (Homo sapiens) (UniProt P26358)
Sequence (P26358 504-1616 limits assumed): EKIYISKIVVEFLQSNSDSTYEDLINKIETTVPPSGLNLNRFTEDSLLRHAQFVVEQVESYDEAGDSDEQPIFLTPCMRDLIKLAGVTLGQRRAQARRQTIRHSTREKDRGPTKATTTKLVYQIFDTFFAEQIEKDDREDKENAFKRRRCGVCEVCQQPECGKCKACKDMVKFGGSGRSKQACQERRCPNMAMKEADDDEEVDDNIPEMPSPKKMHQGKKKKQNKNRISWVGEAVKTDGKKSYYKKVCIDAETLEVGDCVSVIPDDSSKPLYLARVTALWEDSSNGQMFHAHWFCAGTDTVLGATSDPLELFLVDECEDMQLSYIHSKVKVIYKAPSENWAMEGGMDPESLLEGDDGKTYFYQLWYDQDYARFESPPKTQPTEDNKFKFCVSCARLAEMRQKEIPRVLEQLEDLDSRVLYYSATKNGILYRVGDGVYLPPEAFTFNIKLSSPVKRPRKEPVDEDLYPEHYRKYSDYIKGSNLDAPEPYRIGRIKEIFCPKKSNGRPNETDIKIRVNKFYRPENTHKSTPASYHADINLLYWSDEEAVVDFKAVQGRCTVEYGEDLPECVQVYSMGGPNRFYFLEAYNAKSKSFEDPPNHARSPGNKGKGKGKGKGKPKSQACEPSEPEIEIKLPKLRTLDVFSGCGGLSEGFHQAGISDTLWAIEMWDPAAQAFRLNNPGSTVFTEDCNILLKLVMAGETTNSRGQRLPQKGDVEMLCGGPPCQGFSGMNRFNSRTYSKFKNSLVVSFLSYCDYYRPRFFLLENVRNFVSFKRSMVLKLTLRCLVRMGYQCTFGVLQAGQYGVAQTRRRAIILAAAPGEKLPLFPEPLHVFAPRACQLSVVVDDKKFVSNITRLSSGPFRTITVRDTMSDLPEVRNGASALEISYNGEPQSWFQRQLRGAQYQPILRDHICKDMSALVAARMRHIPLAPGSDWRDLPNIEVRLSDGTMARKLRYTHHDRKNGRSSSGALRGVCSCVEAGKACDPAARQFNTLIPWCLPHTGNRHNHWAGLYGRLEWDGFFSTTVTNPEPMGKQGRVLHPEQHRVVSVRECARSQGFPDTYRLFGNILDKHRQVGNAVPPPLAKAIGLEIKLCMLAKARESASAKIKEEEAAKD
Experiment: inhibition of DNA methyltransferase DNMT1 – biochemical, molecular beacon, fluorescence, HinP1I cleavage, uHTS, primary screen (AID 588458)
Conditions: at 10 µM, stronger effect = higher value

| Compound | inhibition (reported as % activation of signal) |
| --- | --- |
| CC(C)CCNC(=O)c1ccc2c(Cl)c3c(nc2c1)CCC3 | -1.49% (inactive) |
| O=C(c1cc(-c2ccco2)nc2ccccc12)N(Cc1nnc(-c2ccc(Cl)cc2)o1)C1CC1 | 13.4% (inactive) |
| COc1ccc(C(=O)OCC(=O)Nc2cccc(C(C)=O)c2)cc1OC | 70.9% (active) |
| CO/N=C(\C(=O)N[C@@H]1C(=O)N2C(C(=O)O)=C(COC(C)=O)CS[C@H]12)c1csc(N)n1 (stereo in doubt) | 20.2% (inactive) and 7.93% (inactive) and 65.2% (active) |
| COc1cccc(C(=O)Nc2ccc3nc4n(c(=O)c3c2)CCCCC4)c1 | 3.72% (inactive) |
| O=C(COC(=O)/C=C/c1cccc(Cl)c1)NCCc1ccccc1 | -1.37% (inactive) |
| Cc1ccc(Cc2cncc(O)c2)cc1S(=O)(=O)O | 50.3% (active) |
| CN1CCN(C(=O)C(=O)c2cn(CC(=O)N3CCCC3)c3ccccc23)CC1 | 1.12% (inactive) |
| O=C(O)CSc1ccc(S(=O)(=O)N2CCCC2)cn1 | -4.98% (inactive) |
| C=CCn1c(=S)[nH]c2scc(-c3ccco3)c2c1=O | 94.1% (active) |
| CCCCNC(=O)CCn1c(=O)c2ccccc2n(Cc2cc(C)ccc2C)c1=O | 55.4% (active) |
| O=S(=O)(Nc1n[nH]c(C(F)(F)F)n1)c1ccccc1 | -0.37% (inactive) |
| O=C(COC(=O)c1cnc(Cl)c(Cl)c1)NCc1ccco1 | 30.3% (inactive) |
| Cn1cnc(C(F)(F)F)c1-c1ccc([N+](=O)[O-])cc1 | 3.01% (inactive) |
| O=C(COC(=O)C1CCCCC1)Nc1ccc([N+](=O)[O-])cc1 | -1.74% (inactive) |
| O=C(NCCS(=O)(=O)c1ccc(Br)cc1)c1ccccc1Cl | 2.79% (inactive) |
| CCOC(=O)C1CCCN(C(=O)CSc2nnc3nc(C)cc(C)n23)C1 (stereo not drawn) | 0.98% (inactive) |
| O=C(NNS(=O)(=O)c1ccccc1C(F)(F)F)c1cc2ncc(C(F)(F)F)cc2s1 | 5.47% (inactive) |
| O=c1[nH][nH]c(C(F)(F)F)c1C=NCc1ccccc1Cl | -3.13% (inactive) |
| COC(=O)/C(=C\Nc1ccccc1)NC(=O)c1ccc(Cl)cc1Cl | -1% (inactive) |
| S=C(NCCCc1ccccc1)Nc1ccc(Br)cc1 | 6.06% (inactive) |
| COc1ccccc1NC(=O)Nc1nnc(Cc2ccc(F)cc2)s1 | 9.56% (inactive) |

| Compound | inhibition (reported as % activation of signal) |
| --- | --- |
| Cc1noc(C)c1COc1ccccc1C(=O)N(C)CC(=O)Nc1cccc(F)c1 | 1.78% (inactive) |
| Cc1cc(C)c(C(=O)CSc2nc(C)cc(=O)[nH]2)c(C)c1 | -2.03% (inactive) |
| O=C(COC(=O)c1ccccc1)Nc1ccccc1Sc1ccccc1 | 0.84% (inactive) |
| Cc1ccccc1CN1C[C@@H]2C[C@@H](c3cn(C)nc3-c3ccccc3)N3CCC[C@@]23C1=O | -7.15% (inactive) |
| O=c1[nH]c(/C=C/c2cccc(Br)c2)nc2ccccc12 | 53% (active) |
| CC(C)(C)c1ccccc1NC(=O)CN1C(=O)NC2(CCCC2)C1=O | 1.67% (inactive) |
| CC(=O)NCCc1ccc(S(=O)(=O)N(C)C2CCS(=O)(=O)C2)cc1 (stereo not drawn) | 0.81% (inactive) |
| CCN(CCn1cccn1)Cc1nc(-c2ccc(C(=O)OC)cc2)no1 | -5.27% (inactive) |
| COc1cc(C)c(C(C)C)cc1S(=O)(=O)n1ccnc1 | 27.6% (inactive) |
| CCc1nnc(NS(=O)(=O)c2ccc(NC(=S)NC(=O)/C=C/c3cccs3)cc2)s1 | 9.17% (inactive) |
| Cn1cccc1Cc1nnc(SCC(=O)NCc2ccc3c(c2)OCO3)n1CCc1ccccc1 | 6.75% (inactive) |
| CSC1=NC2(C)CCCCC2C12C=CC(=O)C=C2 (stereo not drawn) | -0.69% (inactive) |
| CCCc1nc(-c2cc3cc(C)ccc3[nH]c2=O)no1 | -2.69% (inactive) |
| Cc1ccccc1CC1(CO)CCCN(Cc2ccc3c(c2)OCCO3)C1 (stereo not drawn) | -0.5% (inactive) |
| CS(=O)(=O)c1ccc2c(c1)SC1=NC(=O)/C(=C/c3ccco3)C(=N)N12 | 74.4% (active) |
| CCc1nc2c(OCCOc3ccc(F)cc3)cccn2c1N(C)C(=O)c1ccccc1F | -4.23% (inactive) |
| COc1ccc(NC(=O)CN(C)C(=O)c2ccc(COc3ccccc3)o2)cc1 | 1.54% (inactive) |
| C/C(=N\Nc1ccc(S(N)(=O)=O)cc1[N+](=O)[O-])c1cccs1 | 51% (active) |
| CC(C)N=C1CCCC1C(=S)SSC(=S)C1CCCC1=NC(C)C (stereo not drawn) | -10.8% (inactive) |
| Cc1cccc(NC(=S)N(CCN(C)C)C(C)c2ccco2)c1 (stereo not drawn) | -0.09% (inactive) |
| CCOc1cc(/C=C/C(=O)OCC(=O)NCCN2C(=O)CSC2=O)ccc1OCC(C)C | 8.03% (inactive) |
